# Experimental data as given in PubChem BioAssay (EPA / NIEHS).
# Values joined by “and” are separate entries in the source; they are usually repeats but may differ in a detail not shown here. Equal values may be shown once. A structure can be active in one record and inactive in another. Active and inactive are the calls of the source. Rule for the calls: active = hit-call score of the fitted dose curve at least 0.9, where 1 is the maximum; inactive = score below 0.9.
# How the values were obtained:
# [1] = read-out: urokinase plasminogen activator (uPA), PLAU (gene 5328); assay: BSK_KF3CT_uPA: BioMAP Diversity Plus: KF3CT Assay for urokinase plasminogen activator (uPA) Biomarker Activity (AID 2283075); conditions: primary human keratinocytes with fibroblasts; actives raise or lower the signal
# Method in brief: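 Skin co-culture (keratinocytes + foreskin fibroblasts), human primary; 24 h post-dose; uPA by ELISA; gain/loss fit vs DMSO baseline.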
# CD40, CD40 (gene 958) = assay: BSK_LPS_CD40: BioMAP Diversity Plus: LPS Assay for CD40 Biomarker Activity (AID 2283076); conditions: primary human HUVEC with PBMC; actives raise or lower the signal
# Method in brief: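 Primary human umbilical vein endothelial cells co-cultured with peripheral blood mononuclear cells, LPS-stimulated, were dosed with chemical and read 24 h later. CD40 levels were measured by ELISA and fitted bidirectionally against DMSO as negative control and baseline.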
# [2] = read-out: E-selectin (Homo sapiens) (UniProt P16581); assay: BSK_LPS_Eselectin: BioMAP Diversity Plus: LPS Assay for Eselectin Biomarker Activity (AID 2283077); conditions: primary human HUVEC with PBMC; actives raise or lower the signal
# Method in brief: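 Human umbilical vein endothelial cells co-cultured with peripheral blood mononuclear cells under LPS stimulation; E-selectin measured by ELISA 24 h after chemical dosing. Activity fitted bidirectionally against DMSO as negative control and baseline.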
# [3] = read-out: Interleukin-8 (IL8), CXCL8 (gene 3576); assay: BSK_LPS_IL8: BioMAP Diversity Plus: LPS Assay for Interleukin-8 (IL8) Biomarker Activity (AID 2283078); conditions: primary human HUVEC with PBMC; actives raise or lower the signal
# Method in brief: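 Human umbilical vein endothelial cells co-cultured with PBMC were stimulated with LPS; IL-8 levels were measured by ELISA 24 h after chemical dosing. Activity was fitted bidirectionally against DMSO as negative control and baseline.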
# [4] = BSK_LPS_SRB: Viability Assessment in the BioMAP Diversity Plus: LPS Assay (AID 2283079); conditions: primary human HUVEC with PBMC;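 note: total protein by sulforhodamine B absorbance as a cytotoxicity measure; measured one day after compound addition; fitted in both directions against DMSO so loss or gain of signal counts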
# Method in brief: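 Human umbilical vein endothelial cells co-cultured with PBMC (LPS system) were dosed for 24 h. Total protein was stained with 0.1% sulforhodamine B after 10% TCA fixation, read at 560 nm, and fitted bidirectionally against DMSO baseline.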
# [5] = read-out: Interleukin-1 alpha (IL1a), IL1A (gene 3552); assay: BSK_LPS_IL1a: BioMAP Diversity Plus: LPS Assay for Interleukin-1 alpha (IL1a) Biomarker Activity (AID 2283080); conditions: primary human HUVEC with PBMC; actives raise or lower the signal
# Method in brief: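 Human umbilical vein endothelial cells co-cultured with peripheral blood mononuclear cells were LPS-stimulated and exposed to test chemicals for 24 h. IL-1 alpha was quantified by ELISA, with bidirectional curve fitting against DMSO as the negative control and baseline.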
# [6] = read-out: Monocyte Chemoattractant Protein-1 (MCP1), CCL2 (gene 6347); assay: BSK_LPS_MCP1: BioMAP Diversity Plus: LPS Assay for Monocyte Chemoattractant Protein-1 (MCP1) Biomarker Activity (AID 2283081); conditions: primary human HUVEC with PBMC; actives raise or lower the signal;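 for AC50: co-culture stimulated with LPS; secreted MCP-1 protein quantified by ELISA in culture supernatant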
# Method in brief: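 HUVEC plus PBMC co-culture (human primary cells, LPS system) exposed to test chemical for 24 h; MCP-1 measured by ELISA. Bidirectional curve fitting against DMSO baseline; parallel SRB total-protein staining flags overt cytotoxicity.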
# [7] = BSK_LPS_PGE2: BioMAP Diversity Plus: LPS Assay for Prostaglandin E2 (PGE2) Biomarker Activity (AID 2283082); conditions: primary human HUVEC with PBMC; actives raise or lower the signal;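 for AC50: secreted prostaglandin E2 measured by ELISA in LPS-stimulated co-culture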
# Method in brief: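 PGE2 release measured by ELISA in an LPS-activated co-culture of human umbilical vein endothelial cells and peripheral blood mononuclear cells, read at 24 h post-dosing. DMSO served as baseline for bidirectional curve fitting.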
# [8] = read-out: Macrophage colony-stimulating factor (MCSF), CSF1 (gene 1435); assay: BSK_LPS_MCSF: BioMAP Diversity Plus: LPS Assay for Macrophage colony-stimulating factor (MCSF) Biomarker Activity (AID 2283083); conditions: primary human HUVEC with PBMC; actives raise or lower the signal
# Method in brief: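 Human umbilical vein endothelial cells co-cultured with peripheral blood mononuclear cells were exposed to compound for 24 h. M-CSF levels were measured by ELISA, and bidirectional curve fitting used DMSO as the negative control and baseline.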
# [9] = read-out: Tissue Factor, F3 (gene 2152); assay: BSK_LPS_TissueFactor: BioMAP Diversity Plus: LPS Assay for Tissue Factor Biomarker Activity (AID 2283084); conditions: primary human HUVEC with PBMC; actives raise or lower the signal
# Method in brief: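 Human umbilical vein endothelial cells co-cultured with peripheral blood mononuclear cells were dosed and stimulated with LPS. Cell-surface CD142 was quantified by ELISA at 24 h. Activity was fitted bidirectionally against DMSO baseline.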
# E-selectin (Homo sapiens), sequence (P16581 whole entry, looked up): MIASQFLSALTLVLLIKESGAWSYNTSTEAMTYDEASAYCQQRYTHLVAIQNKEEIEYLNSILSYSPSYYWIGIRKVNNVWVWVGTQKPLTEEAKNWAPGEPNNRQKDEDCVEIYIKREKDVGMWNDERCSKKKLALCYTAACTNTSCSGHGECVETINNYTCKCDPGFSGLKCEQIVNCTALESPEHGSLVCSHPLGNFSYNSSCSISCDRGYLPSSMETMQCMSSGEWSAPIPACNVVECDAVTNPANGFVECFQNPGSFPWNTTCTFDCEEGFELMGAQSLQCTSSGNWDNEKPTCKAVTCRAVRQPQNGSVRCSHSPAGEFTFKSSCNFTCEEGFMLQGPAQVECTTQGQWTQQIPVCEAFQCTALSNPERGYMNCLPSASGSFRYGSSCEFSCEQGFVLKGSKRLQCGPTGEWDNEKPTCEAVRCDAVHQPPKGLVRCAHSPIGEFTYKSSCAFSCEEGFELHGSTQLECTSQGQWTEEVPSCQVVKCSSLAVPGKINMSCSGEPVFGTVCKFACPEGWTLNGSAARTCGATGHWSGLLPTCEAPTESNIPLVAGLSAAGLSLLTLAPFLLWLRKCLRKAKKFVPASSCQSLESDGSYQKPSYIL
SMILES,outcome [1],"outcome (CD40, CD40 (gene 958))",outcome [2],outcome [3],outcome [4],outcome [5],outcome [6],outcome [7],outcome [8],outcome [9],AC50 [1],"AC50 (CD40, CD40 (gene 958))",AC50 [2],AC50 [4],AC50 [5],AC50 [6],AC50 [8],AC50 [3],AC50 [7],AC50 [9]
CCOCCOCCOCCO,inactive,inactive,inactive,inactive,inactive,inactive,inactive,inactive,inactive,inactive,–,–,–,–,–,–,–,–,–,–
CCNc1ccccc1,inactive,inactive,inactive,inactive,inactive,inactive,inactive,inactive,inactive,inactive,–,–,–,–,–,–,–,–,–,–
CCC(C)(C)C(=O)O[C@H]1C[C@@H](C)C=C2C=C[C@H](C)[C@H](CC[C@@H]3C[C@@H](O)CC(=O)O3)[C@H]21,–,–,–,inactive,–,–,–,inactive,–,inactive,31.2 µM (active),6.52 µM (active),0.168 µM (active),4.75 µM (active),1.28 µM (active),30.5 µM (active),35 µM (active),–,–,–
CCCC(=O)OCC,inactive,inactive,inactive,inactive,inactive,inactive,inactive,inactive,inactive,inactive,–,–,–,–,–,–,–,–,–,–
CCCCCCCCO,inactive,inactive,inactive,inactive,inactive,inactive,inactive,inactive,inactive,inactive,–,–,–,–,–,–,–,–,–,–
Cn1cnc([N+](=O)[O-])c1Sc1ncnc2nc[nH]c12,inactive,inactive,inactive,inactive,inactive,inactive,–,inactive,inactive,inactive,–,26.9 µM (active) and 4.17 µM (active),–,–,–,–,20.3 µM (active) and 5.64 µM (active),–,–,–
O=C1OC(=O)C2C3C=CC(C3)C12 (stereo unspecified),inactive,inactive,inactive,inactive,inactive,inactive,inactive,inactive,inactive,inactive,–,–,–,–,–,–,–,–,–,–
Cc1[nH]cnc1C[C@H]1CCc2c(C)c3ccccc3n2C1=O,inactive,–,inactive,–,–,inactive,–,inactive,–,inactive,–,27.8 µM (active),–,26.2 µM (active),–,27 µM (active),29.2 µM (active),24.3 µM (active),–,–
CNS(=O)(=O)c1cc(C(=O)N2CCC(CCN3C4CCC3CC(n3c(C)nc5ccccc53)C4)(c3cccc(F)c3)CC2)c(Cl)cc1F (stereo unspecified),inactive,–,inactive,–,–,–,–,inactive,–,inactive,–,20 µM (active),–,17.4 µM (active),23.5 µM (active),24.2 µM (active),18.3 µM (active),20 µM (active),–,–
CCCCC(CC)COC(=O)CCCCCCCCC(=O)OCC(CC)CCCC (stereo unspecified),inactive,inactive,inactive,inactive,inactive,inactive,inactive,inactive,inactive,inactive,–,–,–,–,–,–,–,–,–,–
O=C(O)CCN(C1(C(=O)NO)CCCC1)S(=O)(=O)c1ccc(Oc2ccc(F)cc2)cc1,inactive,inactive,inactive,inactive,inactive,inactive,inactive,inactive,inactive,inactive,–,–,–,–,–,–,–,–,–,–
Fc1ccccc1[C@@H](F)COC1CCC(Nc2ncnc3[nH]ncc23)CC1 (stereo partly specified),inactive,–,–,–,–,inactive,–,inactive,–,inactive,–,15.4 µM (active),29 µM (active),29.2 µM (active),–,30.3 µM (active),20 µM (active),28.9 µM (active),–,–
O=C(O)c1cc(N=Nc2ccc(S(=O)(=O)Nc3ccccn3)cc2)ccc1O,inactive,inactive,inactive,inactive,inactive,inactive,inactive,inactive,inactive,inactive,–,–,–,–,–,–,–,–,–,–
COC(=O)c1ccccc1O,inactive,inactive,inactive,inactive,inactive,inactive,inactive,inactive,inactive,inactive,–,–,–,–,–,–,–,–,–,–
CCn1nc(Cc2ccccc2)cc1C1CCN(C[C@H]2C[C@H](N(C)[C@@H](C(=O)O)C(C)C)C[C@@H]2c2cccc(F)c2)CC1,inactive,inactive,inactive,inactive,inactive,inactive,inactive,inactive,inactive,inactive,–,–,–,–,–,–,–,–,–,–
CC[C@H]1OC(=O)[C@H](C)[C@@H](O[C@H]2C[C@@](C)(OC)[C@@H](O)[C@H](C)O2)[C@H](C)[C@@H](O[C@@H]2O[C@H](C)C[C@H](N(C)C)[C@H]2O)[C@](C)(O)C[C@@H](C)C(=O)[C@H](C)[C@@H](O)[C@]1(C)O,inactive,inactive,inactive,inactive,inactive,inactive,inactive,inactive,inactive,inactive,–,–,–,–,–,–,–,–,–,–
Clc1nc(Cl)c(Cl)c(Cl)c1Cl,inactive,–,–,–,inactive,–,–,–,–,–,–,30.4 µM (active),30.9 µM (active),–,14.4 µM (active),32.1 µM (active),32.2 µM (active),32.7 µM (active),15.1 µM (active),33.1 µM (active)
C[C@](N)(Cc1ccc(O)c(O)c1)C(=O)O,inactive,inactive,inactive,inactive,inactive,inactive,inactive,inactive,inactive,inactive,–,–,–,–,–,–,–,–,–,–
